Compound activity: PubChem, several laboratories
Hits are enriched below; roughly 27% of the tested compounds scored in any of these assays.
CYP2C9 inhib: inhibitors of human CYP2C9 | P11712 | CYP2C9 Supersomes, luciferin-H conversion, luminescence | inhibition, % at 5 µM | 20% of 96,000 active | AID 777;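 active = blocking of liver enzyme CYP2C9 beyond about 50% at 5 µM, limit read from the data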
Target sequence (P11712 whole entry, looked up): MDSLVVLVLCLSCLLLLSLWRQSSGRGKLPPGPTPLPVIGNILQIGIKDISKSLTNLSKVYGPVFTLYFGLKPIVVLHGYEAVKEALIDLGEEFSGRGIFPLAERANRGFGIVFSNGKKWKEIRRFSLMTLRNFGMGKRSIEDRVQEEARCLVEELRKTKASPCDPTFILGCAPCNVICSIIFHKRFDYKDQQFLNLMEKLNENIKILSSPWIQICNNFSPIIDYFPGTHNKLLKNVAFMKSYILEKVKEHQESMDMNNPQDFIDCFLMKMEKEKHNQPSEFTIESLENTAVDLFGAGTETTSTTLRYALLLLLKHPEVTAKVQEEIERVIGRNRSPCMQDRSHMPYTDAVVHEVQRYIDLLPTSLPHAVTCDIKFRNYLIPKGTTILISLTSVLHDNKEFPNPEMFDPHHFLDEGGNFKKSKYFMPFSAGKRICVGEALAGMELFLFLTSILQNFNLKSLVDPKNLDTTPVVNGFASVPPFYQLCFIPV
sEH act: soluble epoxide hydrolase (human) activation; activation, % at 2 µM; 0.04% of 91,000 active; P34913; purified human sEH enzymatic activity, activator screen; in the data active = activation above about 37%
CYP2C9 activ: activators of human CYP2C9. AID 1024. P11712. activation factor at 5 µM. recombinant CYP2C9, luciferin-H conversion, luminescence; stronger effect = higher value; factor 1 = untreated enzyme, 0 = blocked. 1.4% of 96,000 active;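 active = activation factor of 2 or more for CYP2C9 at a 5 µM dose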
CYP2C19 inh: blocks human cytochrome P450 2C19. P33261. CYP2C19 Supersomes, luciferin-H EGE luminescence, 30 min. inhibition, % at 5 µM. 21% of 96,000 active. AID 778;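 active = CYP2C19 inhibition above a set limit at 5 µM in the primary screen, cut at about 50% in these data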
CYP2C19 activ: activators of human cytochrome P450 2C19 | recombinant CYP2C19, luciferin-H EGE luminescence; stronger effect = higher value; 0 = fully inhibited enzyme, 1 = untreated enzyme | activation factor at 5 µM | 96,000 tested, under 10 active | AID 1025;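 active = activation factor of at least 2 at 5 µM in the primary screen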
sEH inh: blocks human soluble epoxide hydrolase activity; recombinant human sEH enzymatic activity assay; inhibition, % at 2 µM; 0.34% of 91,000 active; in the data active = inhibition above about 80%
Numbers stand for hits; n = inactive; x = no result given.

SMILES	CYP2C9 inhib	sEH act	CYP2C9 activ	CYP2C19 inh	CYP2C19 activ	sEH inh
COc1ccc(C(=O)c2ccccc2)c(O)c1	n	n	n	85.9	n	n
CCOc1ccc(S(=O)(=O)N(C)c2ccc(OCC(=O)Nc3ccc4[nH]c(=O)[nH]c4c3)cc2)cc1	78	x	n	n	n	x
COc1cccc(NS(=O)(=O)c2ccc(S(=O)(=O)N3CCOCC3)cc2)c1	67	n	n	93	n	n
CCOc1ccc(Nc2cc(=O)oc3ccccc23)cc1	n	n	n	n	n	n
CCOc1cc(-c2cn(S(=O)(=O)c3cccc4nsnc34)nc2N)cc(OCC)c1OCC	n	n	n	n	n	n
COc1ccc(O)c(C(=O)c2cc(C#N)c(=O)n(CC3CCCO3)c2)c1 (stereo unspecified)	n	n	n	n	n	n
CCCc1cc(C(=O)Nc2cc(Br)ccc2O)no1	n	x	n	n	n	x
Cc1c(Cl)cccc1-n1ccnc1SCC(=O)O	67	x	n	n	n	x
COc1ccc(NC(=O)C2CCCN(S(=O)(=O)c3c(C)n[nH]c3C)C2)c(OC)c1 (stereo unspecified)	n	n	n	52	n	n
COC(=O)c1ccccc1NC(=O)COc1ccccc1	n	n	n	53	n	n
O=C(NCc1ccccn1)Nc1cccc(Cl)c1	n	x	n	n	n	x
CCC(=Nc1ccc(Cc2ccncc2)cc1)c1c(O)n(C)c(=O)n(C)c1=O	91.7	n	n	95.6	n	n
COc1ccc(CCNC(=O)c2ccc(Cl)cc2)cc1	n	n	n	n	n	n
Cn1ccnc1SCC(=O)c1cccc(Br)c1	n	n	n	86	n	n
COC(=O)c1sccc1NC(=O)CSc1ccccc1NS(=O)(=O)c1ccc(Cl)cc1	84	n	n	59	n	n
Cc1cccc(C)c1NC(=O)N1C2CCCC1CC(NC(=O)C(C)(C)C)C2 (stereo unspecified)	n	x	n	n	n	x
CC(Sc1nnnn1-c1ccccc1)C(=O)Nc1ccc(Cl)cn1 (stereo unspecified)	80	n	n	87	n	n
CCc1nnc(NC(=O)C2CCCN2S(=O)(=O)c2ccc(C)cc2)s1 (stereo unspecified)	64.7	n	n	n	n	n
CCOC(=O)c1c(C)[nH]c(C(=O)CN2CC(C)OC(C)C2)c1C (stereo unspecified)	n	n	n	n	n	n
O=C(c1ccccn1)N(Cc1ccco1)C1(C(=O)NC2CCCC2)CCCCC1	n	n	n	n	n	n
O=C(NCc1ccccc1)c1ccc(S(=O)(=O)N2CCCC2)cc1	n	n	n	n	n	n
CCn1c(-c2cccnc2Cl)nc2cc(Cl)c(Cl)cc21	67	n	n	n	n	n
CCC(C)Oc1nc(C)cc(C)c1S(=O)(=O)c1ccccc1C (stereo unspecified)	n	n	n	n	n	n
CCCn1c(N2CCN(CC(=O)c3c[nH]c4ccccc34)CC2)nc2c1c(=O)[nH]c(=O)n2C	70	n	n	n	n	n
CCN(CC)NC(=S)Nc1ccccc1	n	n	n	n	n	n
SMILES	CYP2C9 inhib	sEH act	CYP2C9 activ	CYP2C19 inh	CYP2C19 activ	sEH inh
Cc1cc2c(ccc3[nH]onc32)n1	n	n	n	n	n	n
CCN(CCCNC(=O)c1[nH]c(C)c(C(C)=O)c1C)c1ccccc1	n	x	n	n	n	x
Cc1c(Cl)cccc1NC(=O)c1nc(C)n(-c2cc(OC(C)C)c(Cl)cc2Cl)n1	83	n	n	n	n	n
Nc1cc(-c2ccc(Cl)cc2)nn1S(=O)(=O)c1cccc2nsnc12	86	n	n	94	n	n
COc1ccc(CNC(=O)C2CCCN2S(=O)(=O)c2ccc(Cl)cc2)cc1 (stereo unspecified)	x	n	x	x	x	n
Cc1ccsc1/C=C/c1ccc2ccccc2n1	n	n	n	n	n	n
CCOC(=O)C1CCCN(Cc2ccccc2C)C1 (stereo unspecified)	n	x	n	88	n	x
O=C(NCCCN1CCOCC1)c1cc2cc(Cl)cc(Cl)c2oc1=O	x	n	x	x	x	n
CC1Cc2ccccc2N1S(=O)(=O)c1cccc2nsnc12 (stereo unspecified)	99	n	n	79	n	n
COCCCNS(=O)(=O)c1ccc2c(c1)OCCO2	n	x	n	78.4	n	x
CCn1ncc(C2=NOC(C(=O)NCc3ccc(Cl)cc3)C2)c1C (stereo unspecified)	50	x	n	66	n	x
Cc1ccccc1Nc1nc(N)nc(CSc2nnc(-c3ccccc3)n2C)n1	n	n	n	n	n	n
CCC(CO)n1c(SCc2cc(=O)oc3cc(C)ccc23)nc2ccccc2c1=O (stereo unspecified)	98	n	n	97	n	n
CCC(C)NCCOCCSc1ccc(Cl)cc1 (stereo unspecified)	n	n	n	n	n	n
CCN(C(=O)c1cn(C)c(=O)c2cc(OC)c(OC)cc12)c1cc(OC)ccc1OC	n	x	n	n	n	x
O=C1CSC(c2ccccc2)N1CC12CC3CC(CC(O)(C3)C1)C2 (stereo unspecified)	n	x	n	n	n	x
O=C(CC1COc2ccccc2O1)NCc1ccccc1 (stereo unspecified)	x	n	x	x	x	n
COCCCN=C(c1ccco1)n1c(=S)nc(-c2ccco2)n(CCCOC)c1=S	61	x	n	n	n	x
N#CCc1ccc(C(=O)c2ccccc2)s1	n	n	n	70	n	n
Cc1ccc(NC(=O)C2C3/C=C\CCCCC32)cc1C (stereo unspecified)	n	n	n	n	n	n
COc1ccccc1CNc1nc2nc(C)c(C)c(=O)n2[nH]1	70	n	n	n	n	n
CCOc1ccc(S(=O)(=O)NCc2ccc(F)cc2)c2cccnc12	n	n	n	51	n	n
CCCNC(=O)CC1Sc2ccccc2NC1=O (stereo unspecified)	n	n	2.4	n	n	n
CCCCN(CCCC)S(=O)(=O)c1ccc2[nH]c(=O)[nH]c2c1	n	n	n	n	n	n
Cn1c(Cc2ccccc2)nnc1SCC(=O)c1cccs1	n	n	n	95	n	n
SMILES	CYP2C9 inhib	sEH act	CYP2C9 activ	CYP2C19 inh	CYP2C19 activ	sEH inh
O=C(Nc1cccnc1)c1cc2nc(C3CC3)cc(C(F)(F)F)n2n1	73.5	n	n	63.7	n	n
Nc1ncnc2c1ncn2CCN1CCOCC1	n	n	n	90	n	n
COc1ccc(N2CCN(c3nc(NCCO)nc(N4CCOCC4)n3)CC2)cc1	80.5	n	n	58.6	n	n
Cc1ccc(NC(=O)/C(=C\c2ccccc2)NC(=O)/C=C/c2ccccc2)cc1	n	n	n	n	n	n
O=C1NC2(CCCCC2)Oc2ccccc21	n	x	n	n	n	x
CC(O)CNc1nc2ccccc2n1-c1ncnc2sc3c(c12)CCC3 (stereo unspecified)	n	n	n	n	n	n
